Experimental data reported in PubChem BioAssay (NCATS).
Records with an inconclusive call do not appear. Where a call stands in place of a potency, no number is given. Active and inactive are the calls of the source. Calls come from the whole dose curve; as a rule, active = well fitted curve in the direction sought with a large enough effect; inconclusive = small, poorly fitted or top-dose-only effect, or another doubt; inactive = no such curve, though single readings can be large; an effect the other way counts as inactive or inconclusive.

Columns and labels:
[1] = qHTS of pediatric cancer cell lines to identify multiple opportunities for drug repurposing: Primary screen for TC32 cells (AID 1347089); note: nearly all actives have a fitted effect of over 60% in size
Method in brief: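 qHTS, TC32, 48 h drug treatment, CellTiter-Glo luminescence as a proxy for metabolically active cells; primary top concentration 46 µM (MIPE 11-pt, NPC 8-pt); confirmatory 11-pt.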

[2] = qHTS of pediatric cancer cell lines to identify multiple opportunities for drug repurposing: Primary screen for U-2 OS cells (AID 1347096); note: nearly all actives have a fitted effect of over 50% in size
Method in brief: (§1)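 Viability after 48 h compound treatment at 37C, 500-1,000 cells/well, read as ATP luminescence with CellTiter-Glo. Primary screens used 11-point (MIPE, 0.78 nM-46 µM) or 8-point (NPC, 0.59 nM-46 µM) final concentrations; follow-up screens used 11-point dilutions.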

[3] = qHTS of pediatric cancer cell lines to identify multiple opportunities for drug repurposing: Primary screen for NB1643 cells (AID 1347099); note: nearly all actives have a fitted effect of over 50% in size
Method in brief: (§2)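 Readout: CellTiter-Glo luminescence, 48 h treatment. Controls DMSO (neutral) and bortezomib 2.3 µM final (positive). Potency and efficacy taken from primary-screen concentration-response curves.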

[4] = qHTS of pediatric cancer cell lines to identify multiple opportunities for drug repurposing: Primary screen for DAOY cells (AID 1347090); note: nearly all actives have a fitted effect of over 55% in size
Method in brief: (§3)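 Viability measured as metabolically active cells via CellTiter-Glo luminescence following 48 hours of compound exposure, 11-point dilutions in confirmatory testing. 500-1,000 cells/well plated 5 hours before dosing; controls were DMSO and 2.3 µM bortezomib.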

[5] = qHTS of pediatric cancer cell lines to identify multiple opportunities for drug repurposing: Primary screen for SK-N-MC cells (AID 1347093)
Method in brief: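 Metabolically active cells were quantified by ATP-dependent luminescence (CellTiter-Glo, 15 min at room temperature) following 48 h treatment. Cells had been plated at 500-1,000 per well and settled for 5 h beforehand.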

[6] = qHTS of pediatric cancer cell lines to identify multiple opportunities for drug repurposing: Primary screen for BT-37 cells (AID 1347094)
Method in brief: as §2

[7] = qHTS of pediatric cancer cell lines to identify multiple opportunities for drug repurposing: Primary screen for NB-EBc1 cells (AID 1347095)
Method in brief: as §2

[8] = qHTS of pediatric cancer cell lines to identify multiple opportunities for drug repurposing: Primary screen for Saos-2 cells (AID 1347097); note: nearly all actives have a fitted effect of over 40% in size
Method in brief: as §2

[9] = qHTS of pediatric cancer cell lines to identify multiple opportunities for drug repurposing: Primary screen for SK-N-SH cells (AID 1347098); note: nearly all actives have a fitted effect of over 65% in size
Method in brief: (§4)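 Cells (500-1,000/well) rested 5 h, then received compounds for 48 h; metabolically active cells were measured by CellTiter-Glo luminescence. Final concentrations spanned up to 46 µM (MIPE, 11-point) or 0.59 nM-46 µM (NPC, 8-point) in primary screens, 11-point in follow-ups.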

[10] = qHTS of pediatric cancer cell lines to identify multiple opportunities for drug repurposing: Primary screen for LAN-5 cells (AID 1347100)
Method in brief: as §1

[11] = qHTS of pediatric cancer cell lines to identify multiple opportunities for drug repurposing: Primary screen for BT-12 cells (AID 1347101); note: nearly all actives have a fitted effect of over 25% in size
Method in brief: as §4

[12] = qHTS of pediatric cancer cell lines to identify multiple opportunities for drug repurposing: Primary screen for A673 cells (AID 1347092); note: nearly all actives have a fitted effect of over 45% in size
Method in brief: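 Luminescence from CellTiter-Glo, taken after 15 min at room temperature, served as the proxy for metabolically active cells following 48 h treatment. Both potency and efficacy were taken from curves fitted to the titration data.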

[13] = qHTS of pediatric cancer cell lines to identify multiple opportunities for drug repurposing: Primary screen for SJ-GBM2 cells (AID 1347091)
Method in brief: as §3
Potency is the fitted concentration of half-maximal effect.

With `N/C(=N\N=C\c1ccc(Cl)cc1)N/N=C/c1ccc(Cl)cc1` as the compound, how does the Potency [1] read?
The Potency was “inactive”.

What about the Potency [2] of the same compound?
Its Potency is “inactive”.

And the Potency [3]?
Its Potency is “inactive”.

Which Potency [1] does the source give for `CC(=O)OCC(=O)[C@H]1CC[C@H]2[C@@H]3CCC4=CC(=O)CC[C@]4(C)[C@H]3CC[C@]12C` here?
Its Potency is “inactive”.

And the Potency [4]?
Its Potency is “inactive”.

What about the Potency [5] of the same compound?
Its Potency is “inactive”.

What about the Potency [6] of the same compound?
The Potency was “inactive”.

What about the Potency [7] of the same compound?
The Potency was “inactive”.

And the Potency [2]?
The Potency was “inactive”.

What about the Potency [8] of the same compound?
Its Potency is “inactive”.

What about the Potency [9] of the same compound?
The Potency was “inactive”.

What about the Potency [3] of the same compound?
The Potency was “inactive”.

What about the Potency [10] of the same compound?
Its Potency is “inactive”.

What about the Potency [11] of the same compound?
The Potency was “inactive”.

Which Potency [1] does the source give for `O=C(CCN1CCN2CCCC2C1)N1c2ccccc2Sc2ccc(Cl)cc21` (stereo unspecified) here?
Its Potency is “inactive”.

What about the Potency [4] of the same compound?
Its Potency is “inactive”.

What about the Potency [12] of the same compound?
The Potency was “inactive”.

And the Potency [5]?
The Potency was “inactive”.

What about the Potency [6] of the same compound?
Its Potency is “inactive”.

What about the Potency [7] of the same compound?
The Potency was “inactive”.

And the Potency [2]?
The Potency was “inactive”.

And the Potency [9]?
The Potency was “inactive”.

And the Potency [3]?
Its Potency is “inactive”.

And the Potency [10]?
Its Potency is “inactive”.

For `CC(C)[C@@H]1CC[C@@H](C)CC1=O`, which Potency [1] is on record?
Its Potency is “inactive”.

And the Potency [4]?
The Potency was “inactive”.

What about the Potency [12] of the same compound?
The Potency was “inactive”.

What about the Potency [6] of the same compound?
The Potency was “inactive”.

And the Potency [7]?
The Potency was “inactive”.

What about the Potency [8] of the same compound?
The Potency was “inactive”.

What about the Potency [9] of the same compound?
Its Potency is “inactive”.

And the Potency [3]?
Its Potency is “inactive”.

And the Potency [11]?
Its Potency is “inactive”.

Which Potency [2] does the source give for `C#C[C@]1(OC(C)=O)CC[C@H]2[C@@H]3CCC4=C/C(=N/O)CC[C@@H]4[C@H]3CC[C@@]21CC` here?
The Potency was “inactive”.

And the Potency [10]?
Its Potency is 23.7 µM (active).

What about the Potency [11] of the same compound?
Its Potency is “inactive”.

Which Potency [1] does the source give for `NC(N)=NN=C(/C=C/c1ccc([N+](=O)[O-])o1)/C=C/c1ccc([N+](=O)[O-])o1` here?
The Potency was 6.64 µM (active).

What about the Potency [4] of the same compound?
The Potency was 10.6 µM (active).

What about the Potency [12] of the same compound?
Its Potency is 1.06 µM (active).

What about the Potency [6] of the same compound?
The Potency was 11 µM (active).

What about the Potency [7] of the same compound?
Its Potency is 5.31 µM (active).

What about the Potency [3] of the same compound?
Its Potency is 15 µM (active).

And the Potency [10]?
The Potency was 2.11 µM (active).

And the Potency [11]?
Its Potency is 0.978 µM (active).

Which Potency [1] does the source give for `OCCOCCN1CCN(C2=Nc3ccccc3Sc3ccccc32)CC1` here?
The Potency was “inactive”.

What about the Potency [4] of the same compound?
The Potency was “inactive”.

And the Potency [12]?
Its Potency is “inactive”.

What about the Potency [5] of the same compound?
The Potency was “inactive”.

What about the Potency [6] of the same compound?
Its Potency is “inactive”.

And the Potency [7]?
The Potency was “inactive”.

What about the Potency [2] of the same compound?
The Potency was “inactive”.

And the Potency [8]?
The Potency was “inactive”.

And the Potency [9]?
Its Potency is “inactive”.

What about the Potency [3] of the same compound?
Its Potency is “inactive”.

And the Potency [10]?
Its Potency is “inactive”.

Which Potency [1] does the source give for `CN1CCC[C@@H]1CCO[C@](C)(c1ccccc1)c1ccc(Cl)cc1` here?
Its Potency is “inactive”.

And the Potency [13]?
The Potency was 21.1 µM (active).

And the Potency [5]?
Its Potency is 29.9 µM (active).

What about the Potency [2] of the same compound?
Its Potency is “inactive”.

And the Potency [8]?
Its Potency is 21.1 µM (active).

What about the Potency [9] of the same compound?
The Potency was 15.4 µM (active).

And the Potency [3]?
The Potency was “inactive”.

And the Potency [11]?
The Potency was 27.6 µM (active).

With `CCCCCCCCCCCCCC[N+](C)(C)Cc1ccccc1` as the compound, how does the Potency [13] read?
Its Potency is 21.1 µM (active).

What about the Potency [12] of the same compound?
Its Potency is 13.3 µM (active).

And the Potency [5]?
Its Potency is 11.9 µM (active).

What about the Potency [6] of the same compound?
Its Potency is 24.6 µM (active).

And the Potency [8]?
The Potency was 23.7 µM (active).

And the Potency [9]?
The Potency was 30.7 µM (active).

And the Potency [10]?
The Potency was 21.1 µM (active).

And the Potency [11]?
The Potency was 6.92 µM (active).

For `CC(C)n1c(/C=C/[C@@H](O)C[C@@H](O)CC(=O)O)c(-c2ccc(F)cc2)c2ccccc21`, which Potency [1] is on record?
Its Potency is 16.7 µM (active).

What about the Potency [4] of the same compound?
Its Potency is 1.33 µM (active).

What about the Potency [5] of the same compound?
The Potency was 15 µM (active).

What about the Potency [6] of the same compound?
Its Potency is 15.5 µM (active).

What about the Potency [2] of the same compound?
Its Potency is 6.68 µM (active).

What about the Potency [8] of the same compound?
The Potency was 1.5 µM (active).

What about the Potency [9] of the same compound?
Its Potency is 3.44 µM (active).

What about the Potency [3] of the same compound?
The Potency was 10.6 µM (active).

What about the Potency [10] of the same compound?
The Potency was “inactive”.

For `NS(=O)(=O)c1cc(C(=O)O)cc(N2CCCC2)c1Oc1ccccc1`, which Potency [1] is on record?
The Potency was “inactive”.

What about the Potency [4] of the same compound?
Its Potency is “inactive”.

What about the Potency [13] of the same compound?
The Potency was “inactive”.

What about the Potency [5] of the same compound?
The Potency was “inactive”.

And the Potency [6]?
The Potency was “inactive”.

What about the Potency [7] of the same compound?
Its Potency is “inactive”.

And the Potency [2]?
Its Potency is “inactive”.

What about the Potency [8] of the same compound?
The Potency was “inactive”.

What about the Potency [9] of the same compound?
Its Potency is “inactive”.

And the Potency [3]?
The Potency was “inactive”.

What about the Potency [11] of the same compound?
The Potency was “inactive”.

For `CC(CNC1CCCCC1)OC(=O)c1ccccc1` (stereo unspecified), which Potency [1] is on record?
The Potency was “inactive”.

And the Potency [4]?
The Potency was “inactive”.

What about the Potency [13] of the same compound?
The Potency was “inactive”.

What about the Potency [5] of the same compound?
The Potency was “inactive”.

What about the Potency [6] of the same compound?
Its Potency is “inactive”.

What about the Potency [7] of the same compound?
The Potency was “inactive”.

And the Potency [2]?
The Potency was “inactive”.

What about the Potency [9] of the same compound?
The Potency was “inactive”.

What about the Potency [3] of the same compound?
The Potency was “inactive”.

And the Potency [11]?
The Potency was “inactive”.
